# Bioassay records as filed in PubChem.
# Rce1 inhib = yeast Ras-converting enzyme inhibition. Q03530. yeast membranes, quenched prenylated peptide cleavage fluorescence. calls only. hit rate 0.27% among 290,000. AID 2563;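 active = fall in fluorescence gain of 50% or more versus controls, with final raw signal at or below 3038400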;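 note: plate controls were neutral control wells for no effect and wells lacking membranes for full effect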
# CHT PAM = human CHT allosteric activation; AID 488977; hit rate 0.49% among 310,000; Q9GZV3; CHT-expressing cells, membrane potential dye, choline EC20; hits give high values; LV-AA mutant CHT in HEK293 cells; B-score at 10 µM;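 active = initial fluorescence not abnormally high and integrated response B-score, plate-corrected, over 3 SD above library mean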
# TMEM16A inh = blocks the mouse calcium-activated chloride channel TMEM16A; HEK293 TMEM16A/YFP iodide influx fluorescence, ionomycin; hit rate 1.2% among 310,000; Q8BHY3; normalized B-score (activity score, 25-100; higher = stronger inhibition) at 10 µM;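 active = ratio plate-corrected score three or more library SD toward inhibition, starting fluorescence score within five deviations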;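 note: score derived from kinetic fluorescence span divided by baseline fluorescence per well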
# CHT inh = human CHT choline transport inhibition | Q9GZV3 | CHT-expressing cells, membrane potential dye, choline response; hits give low values | B-score at 10 µM | hit rate 0.86% among 310,000 | AID 488975;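 active = B-score over 3 SD under the library average, and starting fluorescence ratio not unusually high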;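 note: choline stimulus applied at its EC90 after an EC20 pre-addition; B-score computed on integrated fluorescence ratio after choline addition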
# Kir21 block = inhibitors of mouse Kir2.1 inward-rectifier potassium channel; P35561; HEK293-Kir2.1, FluxOR thallium flux fluorescence; hits give low values; B-score at 10 µM; hit rate 0.85% among 310,000; AID 1672;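 active = fluorescence ratio B-score at or below minus 3 SD of library scores, with starting-brightness B-score within 2 SD, cut at about -4.2 in these data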;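 note: channel flux triggered by added potassium and thallium sulfate stimulus; B-score of peak minus minimum fluorescence over baseline after thallium stimulus; more negative B-score means stronger Kir2.1 block with less thallium influx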
# Target sequence (P35561 whole entry, looked up): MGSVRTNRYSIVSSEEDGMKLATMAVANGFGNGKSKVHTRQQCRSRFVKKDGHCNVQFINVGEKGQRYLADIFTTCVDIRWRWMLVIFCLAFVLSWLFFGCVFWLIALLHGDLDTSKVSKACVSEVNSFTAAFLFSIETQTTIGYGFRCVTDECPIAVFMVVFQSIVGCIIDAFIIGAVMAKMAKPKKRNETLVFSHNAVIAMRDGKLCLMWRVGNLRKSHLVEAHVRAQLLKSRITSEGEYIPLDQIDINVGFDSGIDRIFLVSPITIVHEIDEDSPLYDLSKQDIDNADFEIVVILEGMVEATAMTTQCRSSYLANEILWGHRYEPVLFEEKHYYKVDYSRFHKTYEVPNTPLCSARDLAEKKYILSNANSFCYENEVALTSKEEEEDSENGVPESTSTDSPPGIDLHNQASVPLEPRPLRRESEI
# TMEM16A act = activators or potentiators of mouse TMEM16A chloride channel; hit rate 0.3% among 340,000; B-score at 10 µM; HEK293 TMEM16A/YFP-H148Q/I152L, iodide quench fluorescence; hits give low values; Q8BHY3;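 active = fluorescence-ratio B-score plate-corrected deviation score at least 3 library SD below zero, with starting fluorescence score within 5 deviations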;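 note: channel opened by trigger with iodide after compound preincubation; score built on the fluorescence ratio of max minus min over baseline; more negative score means more quench and so TMEM16A activation or potentiation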
# TMEM16A reconf = re-confirmation of mouse TMEM16A chloride channel inhibitors. shares compounds with TMEM16A inh. HEK293 TMEM16A/YFP-H148Q, iodide quench fluorescence; ionomycin added to raise cell calcium. inhibition, % at 10 µM. hit rate 39% among 2,300;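 active = mean duplicate percent inhibition, scaled so buffer wells are 0 and the reference blocker 100, over three buffer SD above buffer mean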
# HEK293 Ca mobil = counter-screen for TMEM16A inhibitors: effect on calcium mobilization; shares compounds with TMEM16A inh; TMEM16A/YFP HEK293, Fluo4 calcium mobilization; calcium response (% of ionomycin), % at 10 µM; hit rate 2% among 2,300;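 active = duplicate-averaged calcium signal over 20% of the ionomycin maximum, relative to buffer baseline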;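 note: each well's signal is peak minus trough fluorescence divided by its pre-addition baseline; 0% = buffer wells and 100% = ionomycin wells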
# YFP-HEK293 quench = acts in parental YFP-HEK293 cells lacking TMEM16A, counter-screen | shares compounds with TMEM16A inh | iodide YFP quench, ionomycin | YFP ratio F(max-min)/F0 at 10 µM | 2,300 tested, under 10 active;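 active = yellow fluorescent protein signal ratio exceeding the buffer control mean by over 5 SD of those controls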;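 note: ratio is mean of duplicate wells from kinetic YFP trace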
# ClC-1 rat inh = selectivity of TMEM16A inhibitors: inhibition of rat ClC-1 chloride channel | CHO ClC-1-YFP, iodide influx fluorescence quench; iodide control reads 0, buffer control 100 | shares compounds with TMEM16A inh | AID 652236 | ratio percent, % at 10 µM | 2,300 tested, under 10 active;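 active = duplicate-mean ratio percent above the mean of iodide-only control wells, which defines zero, plus 5 of their SD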;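 note: higher percent means stronger block of ClC-1 iodide influx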
# Starred values were filed as active, the others as inactive; i = inactive; / = not tested or not shown. The list is not random: actives were taken first. Their share in the collection is about 3.2%.
SMILES,Rce1 inhib,CHT PAM,TMEM16A inh,CHT inh,Kir21 block,TMEM16A act,TMEM16A reconf,HEK293 Ca mobil,YFP-HEK293 quench,ClC-1 rat inh
O=S(=O)(NC1CCCCC1N1CCCCC1)c1ccccc1 (configuration not stated),i,i,i,i,-0.93,i,/,/,/,/
CCOC(=O)N1CCC(NC(=O)C2CCCN(Cc3nc(-c4cccc(C)c4)oc3C)C2)CC1 (configuration not stated),i,i,25*,i,-0.28,i,i,i,-1.2,-18
O=C(Nc1ccccc1)Nc1ccc(Cl)c(S(=O)(=O)N2CCOCC2)c1,i,i,100*,i,-0.06,i,28%*,i,-0.91,-12
CCCCCCCCNc1ncnc2ccccc12,i,i,100*,i,-8*,i,38%*,i,-1,-36
Cc1ccc(NC(=O)CCc2c(C)nn(-c3ccc(N4CCCCC4)nn3)c2C)cc1,i,i,i,i,-0.75,i,/,/,/,/
OC(CCCN1CCC(O)(c2ccc(Cl)cc2)CC1)c1ccc(F)cc1 (configuration not stated),i,i,i,i,-0.92,i,/,/,/,/
C=CCOC(=O)C1=C(C)NC(SCC)=C(C#N)C1c1ccc(Cl)cc1 (configuration not stated),i,i,100*,i,0.02,i,22%*,i,-1.3,-20
CC(=O)c1cccc(S(=O)(=O)Nc2ccc3nc(C)sc3c2)c1,i,i,100*,i,-0.08,i,i,i,-0.96,-10
Cc1cccc(N2CCN(C(=O)c3cc4c(=O)n(C)c5ccccc5c4n3C)CC2)c1C,i,i,i,i,0.78,i,/,/,/,/
CCCN(CC(=O)c1cc(C)n(C)c1C)S(=O)(=O)c1cccc(C(F)(F)F)c1,/,i,100*,i,-0.46,i,i,i,-0.85,-6
CCCCOc1ccccc1Cn1c(=O)oc2ccc(C)cc21,i,i,100*,i,0.02,i,i,i,-1.2,-8
Cc1nc(NC(=O)/C=C/c2ccccc2)n[nH]1,i,i,i,i,0.38,i,/,/,/,/
CC1=CC(C)(C)N2C(=O)C3(SCC(=O)N3c3ccc(F)cc3)c3cc(C)cc1c32 (configuration not stated),i,i,100*,i,-1.7,i,20%*,i,-1.2,-8
CCNC(=S)NNC(=O)c1cc(-c2cccc(OCC)c2)nc2ccccc12,i,i,25*,i,0.84,i,i,i,-1.1,-5
O=S(=O)(Nc1ccccc1O)c1ccc(-c2ccccc2)cc1,i,i,100*,i,-2.2,i,58%*,i,-1.1,-24
COc1ccc(NC(=O)Cn2nnc(-c3ccccc3NS(=O)(=O)c3ccccc3)n2)cc1,i,i,100*,i,-0.48,i,38%*,i,-0.84,-20
COc1c(O)cc2c(c1O)C(=O)CC(c1ccccc1)O2 (configuration not stated),i,/,/,/,0.73,/,/,/,/,/
COc1cc(NC(=O)COc2cc(O)c3c(c2)OC(C)(C)CC3=O)cc(OC)c1OC,i,i,100*,i,0.02,i,20%*,i,-1.3,-30
CCOC(=O)Cc1csc(NC(=O)COc2ccccc2)n1,i,i,i,i,0.22,i,/,/,/,/
O=C(NCc1cnn(-c2ccc(F)cc2)c1)C1CCC(=O)N(C2CC2)C1 (configuration not stated),i,i,i,i,-0.28,i,/,/,/,/
CN1CCN(C2Cc3ccc(F)cc3Sc3cc(F)c(Cl)cc32)CC1 (configuration not stated),i,i,i,i,-0.02,i,/,/,/,/
CCCc1cc(C(=O)OC)c(NC(=O)CCC(=O)O)s1,i,i,i,i,-0.89,i,/,/,/,/
CC(C)OCCCNc1ncnc2c1[nH]c1ccccc12,i,i,100*,i,0.14,i,38%*,i,-1.1,-22
CCN(CC)C(=O)COc1ccc2oc(C)c(C(=O)OC(C)C)c2c1,i,i,i,i,-4.2*,i,i,i,-1.1,-9
N#CC1(Cc2ccccc2Cl)c2ccccc2C=CN1C(=O)c1ccccc1 (configuration not stated),i,i,25*,i,0.29,i,i,i,-1.2,-9
SMILES,Rce1 inhib,CHT PAM,TMEM16A inh,CHT inh,Kir21 block,TMEM16A act,TMEM16A reconf,HEK293 Ca mobil,YFP-HEK293 quench,ClC-1 rat inh
CCOc1cccc(C(=O)Nc2ccc3oc(-c4cccnc4)nc3c2)c1,i,i,i,i,2.5,i,/,/,/,/
CNC(=O)c1sc(N2N=C3/C(=C/c4ccccc4)CCCC3C2c2ccccc2)nc1C (configuration not stated),i,i,100*,i,-0.72,i,46%*,58%*,-0.92,-6
COc1ccccc1NC(=O)Cc1ccc(-c2ccccc2)cc1,i,i,25*,i,0.67,i,i,i,-0.99,-10
CSc1cccc(NS(=O)(=O)c2cc(Br)cnc2N)c1,i,i,i,i,-3.6,i,/,/,/,/
Cc1cc(C)c(O)c(-c2n[nH]c3c2C(c2cccc(O)c2)N(Cc2ccco2)C3=O)c1 (configuration not stated),i,i,i,i,1.4,i,/,/,/,/
Cc1cccc(N2CCN(C(=O)CN3CCOc4ccccc43)CC2C)c1 (configuration not stated),i,i,25*,i,-0.01,i,i,i,-1.1,-12
O=C(CCC1CCCC1)c1c(O)c2ccccc2oc1=O,i,i,100*,i,0.36,i,34%*,58%*,-0.94,-38
CS(=O)(=O)c1ccccc1C(=O)Nc1cccc2ncccc12,/,i,i,i,-0.05,i,/,/,/,/
CC(=O)Nc1ccc(S(=O)(=O)N(C)CC(=O)OCC(=O)N(C)c2ccccc2)cc1,i,i,i,i,-0.41,i,/,/,/,/
Cc1ccc(C)c(N2CCN(S(=O)(=O)c3csc(C(N)=O)c3)CC2)c1,i,i,25*,i,-2,i,i,i,-0.88,0
CCOC(=O)c1nnn(-c2nonc2-n2cccc2)c1CN1CCCCC1,i,i,100*,i,-0.93,-6.9*,i,i,-1.1,-14
CCOC(=O)C1=C(C)NC(C)=C(C(=O)OCC)C1C(=O)OCC(=O)NC1CCCCC1,/,/,/,/,/,i,/,/,/,/
